# Screening results as filed in PubChem BioAssay.
# PKA-R1A activ = PKA-R1A complex activation | activation, % at 11.4 µM | AID 504707 | PKA-R1A dissociation, Cy5-IP20 fluorescence polarization; scaled: DMSO 0%, 113 µM cGMP 100% | actives 0.083% (n = 340,000) | P00514+P68181;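 active = percent activation above the mean of all tested compounds plus 3 SD, cut at about 19% in these data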;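 also: higher means more PKAc released from R1A so a rise in polarization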
# PG9 binder = small molecules binding HIV-1 gp120 antibody PG9; actives 0.43% (n = 360,000); TR-FRET gp120-PG9 antibody binding; inhibition, % at 6.7 µM; in the data active = inhibition above about 8.5%
# NR1D1 modulator = modulates human Rev-erb alpha binding to DNA; P20393; Rev-erbα–FITC-DNA binding, fluorescence polarization, 90 min; actives 0.79% (n = 370,000); activity, % at 10 µM; AID 1259318;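 active = activity above about 14%, limit read from the data; passing the limit was not always enough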;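 also: 0% = DMSO wells with 35 nM protein and 100% = DMSO wells with 750 nM protein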
# Target sequence (P20393 whole entry, looked up): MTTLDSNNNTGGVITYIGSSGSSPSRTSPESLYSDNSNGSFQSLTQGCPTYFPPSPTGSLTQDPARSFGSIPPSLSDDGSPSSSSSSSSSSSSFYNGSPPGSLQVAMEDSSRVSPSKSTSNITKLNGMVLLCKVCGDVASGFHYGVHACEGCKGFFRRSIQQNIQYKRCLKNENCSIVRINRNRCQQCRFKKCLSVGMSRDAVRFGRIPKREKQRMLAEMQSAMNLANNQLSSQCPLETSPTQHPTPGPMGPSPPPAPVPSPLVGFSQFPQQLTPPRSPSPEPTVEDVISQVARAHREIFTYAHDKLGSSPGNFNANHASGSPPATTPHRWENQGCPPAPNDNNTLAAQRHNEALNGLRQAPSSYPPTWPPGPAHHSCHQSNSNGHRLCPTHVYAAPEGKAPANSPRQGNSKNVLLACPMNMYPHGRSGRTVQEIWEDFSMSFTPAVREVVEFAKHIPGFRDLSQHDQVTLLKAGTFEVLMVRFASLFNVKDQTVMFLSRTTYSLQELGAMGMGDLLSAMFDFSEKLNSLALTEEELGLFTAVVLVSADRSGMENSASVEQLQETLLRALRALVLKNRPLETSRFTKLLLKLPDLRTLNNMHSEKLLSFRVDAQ
# PKA-R2B activ = activators of human PKA-R2B complex; P22694+P31323; actives 0.079% (n = 340,000); PKA-R2B holoenzyme dissociation, Cy5-IP20 fluorescence polarization; R2B truncated from residue 108, S112A mutant; 0% DMSO only, 100% 113 µM cGMP; activation, % at 11.4 µM; AID 504700;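 active = activation above a cutoff set at the mean over all compounds plus 3 SD, cut at about 18% in these data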;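 also: higher means more holoenzyme dissociation and a rise in polarization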
# NR1D1 mod conf = Rev-erb alpha (human) modulation, hit confirmation; shares compounds with NR1D1 modulator; Rev-erb alpha FITC-DNA binding, fluorescence polarization, 90 min; activation, % at 25 µM; actives 61% (n = 3,000);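 active = activation at or above a set limit, or at least 3 SD above the negative control mean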;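 also: 0% = 35 nM protein with DMSO and 100% = 750 nM protein high control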
# RORg counter = counter-screen for Rev-erb alpha modulators: RORgamma DNA binding | shares compounds with NR1D1 modulator | purified RORgamma protein-FITC-DNA binding, fluorescence polarization | IC50, µM | actives 8% (n = 910);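 active = Compounds whose fitted half-maximal concentration for disrupting protein-DNA binding is below 10 micromolar; the record names Rev-erb in its text, so the target is in doubt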
# * marks the source's active call; other numbers are inactive results; i = inactive; x = no result shown. Sampled rows, rich in hits. Any-hit rate of the full collection: about 1.2%.
SMILES,PKA-R1A activ,PG9 binder,NR1D1 modulator,PKA-R2B activ,NR1D1 mod conf,others
CCOc1ncccc1C(=O)Nc1cc(S(=O)(=O)N2CCOCC2)ccc1OCC(F)(F)F,-7,0,31*,-8,15*,
CSc1ccc(S(=O)(=O)NCC(=O)OC(C)C(=O)NCc2ccccc2)cc1[N+](=O)[O-] (stereo not given),-4,-1,0,-4,x,
CC(=O)N1c2ccccc2S(=O)(=O)c2c1ccc1ccccc21,-2,1,23*,-16,-2,
COc1ccc(C2Nc3ccccc3C(=O)N2c2ccc(F)cc2)cc1CSc1ccccn1 (stereo not given),-6,-8,30*,0,15,
CCN1C(=O)c2cccc3c(Cl)ccc1c23,5,-2,3,8,x,
NC(=O)/C=C/C(=O)Nc1ccc(Cl)cc1,-1,0,-5,-6,x,
COc1ccc(C(=O)Nc2nc(C)c(C(C)=O)s2)cc1S(=O)(=O)N1CCOCC1,-1,0,58*,7,144*,RORg counter=>40
Cc1cc(C)c2nc(/N=C(\N)NC(=O)Nc3ccccc3)nc(C)c2c1,-3,-1,4,-6,x,
C=CCn1c(SCCN2C(=O)c3ccccc3C2=O)nc2scc(-c3ccc(F)cc3)c2c1=O,4,1,21*,-1,14,
CN1CCS/C1=C/C=C1\SC(=S)N(CC(=O)O)C1=O,-4,-25,302*,11,246*,RORg counter=>40
CC(C)(C)c1ccc(S(=O)(=O)N2CCC(C(=O)NCc3cccs3)CC2)cc1,x,x,-3,x,x,
CC12CN3CC(C)(CN(C1)C3c1cc(Br)ccc1O)C2=O (stereo not given),6,1,18,-7,x,
COc1cc(OC)cc(C(=O)Nc2ccc(S(=O)(=O)Nc3ccccn3)cc2)c1,7,-2,25*,-14,17,
O=C1CN(c2nc(-c3ccccc3)c3cc(Cl)ccc3n2)c2ccccc2N1,-8,-2,32*,4,-1,
O=C(NN1C(=O)/C(=C/c2ccc(O)cc2)SC1=S)c1cccc(O)c1,0,-3,27*,-5,16,
Cc1ccc(-c2cc(-c3n[nH]c(=S)o3)c3ccccc3n2)cc1,-2,0,-2,-7,x,
CCCCCCSc1ccc(-c2nc3ccc(Cl)cn3c2NCCCC)cc1OC,6,1,6,2,x,
COc1ccccc1NC(=O)c1oc2ccccc2c1NC(=O)c1cc(OC)c(OC)c(OC)c1,-2,0,100*,-12,69*,RORg counter=>40
Oc1ccc(CNc2ccc(C(F)(F)F)cc2F)c2cccnc12,x,x,2,x,x,
c1ccc(-c2cccc3[nH]cc(-c4ccccc4)c23)cc1,x,x,-1,x,x,
C=CCN(Cc1ccc(OC)cc1OC)C(C#CCCCC)c1ccccc1 (stereo not given),x,x,2,x,x,
O=C(Nc1cccc2ccccc12)N1CCN(c2ccc(F)cc2)CC1,-12,3,26*,6,3,
COc1ccc(C2/C(=C(\O)c3ccc4c(c3)OCCO4)C(=O)C(=O)N2Cc2cccnc2)cc1 (stereo not given),-10,8,3,8,x,
COc1ccc(C(=O)Nc2cccc(-c3cnc4ccccc4n3)c2)cc1,6,-1,26*,-6,13,
C=C(c1ccccc1OCc1cccc(Cl)c1)n1ccnc1,x,x,-1,x,x,
SMILES,PKA-R1A activ,PG9 binder,NR1D1 modulator,PKA-R2B activ,NR1D1 mod conf,others
CC1CCCN(c2ccc([N+](=O)[O-])s2)C1 (stereo not given),0,-4,31*,2,15,
COc1ccc(NS(=O)(=O)c2cccc(C(=O)N3CCN(Cc4ccc5c(c4)OCO5)CC3)c2)cc1,-12,0,4,4,x,
N#Cc1cc2c(nc1SCC(=O)Nc1sc3c(c1C#N)CCC3)CCCC2,-4,-1,3,-8,x,
CC(=O)Oc1ccc(/C=N/NC2=NS(=O)(=O)c3ccccc32)cc1,4,-4,-1,1,x,
Cc1ccc(C(=O)Nc2cccc(C(F)(F)F)c2)cc1NC(=O)c1nccn1C,-2,-3,20*,-14,23*,RORg counter=>40
COc1nc(-c2ccccc2)ccc1-c1noc(-c2cccs2)n1,-10,2,59*,-4,40*,RORg counter=>40
CS(=O)(=O)c1nc(-c2ccc(Br)cc2)cs1,x,x,6,x,x,
COc1ccc(N2CCN(CCNS(=O)(=O)c3ccccc3[N+](=O)[O-])CC2)cc1,x,x,3,x,x,
COc1ccc(C2Nc3ccccc3C(=O)N2c2ccccc2)cc1CSc1ccccn1 (stereo not given),-6,1,11,-9,x,
CCCCc1ccc2nc(NC(=O)c3ccc(Br)o3)sc2c1,x,x,4,x,x,
N#Cc1nc(-c2ccccc2Cl)oc1N1CCCCC1,-6,-1,0,-4,x,
Cc1ccn2c(NC3CCCCC3)c(-c3cccc(SC4CCCCC4)c3)nc2c1,4,1,3,-10,x,
CCN(CC)C1=CC2=CC(=C(C#N)C#N)CCC2CC1 (stereo not given),0,-7,66*,4,24*,
CCn1c(SCC(=O)Nc2ccccc2-c2ccccc2)nnc1-c1cnccn1,x,x,3,x,x,
O=C1c2ccccc2NC(c2ccc(-c3ccccc3F)o2)N1O (stereo not given),-4,-1,24*,4,21*,
COc1cc2c3nnc(-c4ccc(F)cc4)c-3cn(Cc3ccccc3F)c2cc1OC,-2,1,21*,-1,39*,RORg counter=>40
O=C(Nc1ccc(Cl)cn1)c1ccccc1F,5,2,-3,-10,x,
CCOC(=O)c1c(C)nc2c(c1-c1cc(OC)ccc1OC)C(=O)c1ccccc1-2,-2,-1,-1,2,x,
COCCN(Cc1cc2cc(C)ccc2n2nnnc12)C(=S)Nc1ccc(C)cc1,2,2,104*,5,49*,RORg counter=>40
COc1ccc(Cc2nc3ccccc3n2CC(=O)N/N=C/c2ccc(C)cc2O)cc1OC,-7,-1,34*,10,45*,RORg counter=>40
C=CCn1c(COc2ccc(Cl)cc2)nnc1SCC(=O)c1ccccc1,x,x,6,x,x,
Cc1cccc(NC(=O)c2ccc3c(Cl)c4c(nc3c2)CCCC4)n1,0,3,24*,1,11,
COc1cccc(C(=O)n2ccc3ccc(-c4ccc5ccn(C(=O)c6cccc(OC)c6)c5c4)cc32)c1,x,x,44*,x,85*,RORg counter=i
O=C(OCc1ccccc1)c1cccnc1,x,x,-4,x,x,
O=C1CSC(c2ccccc2)N1Nc1nc(N2CCOCC2)nc(N2CCOCC2)n1 (stereo not given),-4,-2,22*,-8,5,
N#Cc1c(N2CCSCC2)nsc1-c1ccccc1Cl,0,4,23*,0,28*,
COC(=O)c1c(C(=O)c2ccc(Br)cc2)n(C)c2ccccc12,-6,4,18*,-8,21*,
CCOC(=O)C1=CN(CC)CCC1=O,-11,-3,25*,6,-2,
